In the supplement of paper PMC13380429:

system: Vero E6 infected with SARS-CoV-2; test: morphology score (similarity to uninfected cells); higher = more like uninfected cells; settings: 24 h

SMILES	morphology score
CNC(=O)[C@@H](c1ccccc1)N1CCc2cc(OC)c(OC)cc2[C@@H]1CCc1ccc(C(F)(F)F)cc1 [almorexant] (10 µM)	-0.0542
O=C(O)[C@@H]1C[C@@H](O)CN1 [L-hydroxyproline] (10 µM)	0.203
CCCc1ncc(C[n+]2ccccc2C)c(N)n1 [amprolium] (10 µM)	-0.0897
CC(C)n1nnc2cc(C(=O)O)ccc21 (10 µM)	0.0496
CCc1nc2ccc(Cl)cn2c1C(=O)NCc1ccc(N2CCC(c3ccc(OC(F)(F)F)cc3)CC2)cc1 (10 µM)	0.0715
CCN(CC)CCOC(=O)c1cc(Cl)c(N)cc1OC (10 µM)	0.128
c1ccc2c(CC3=NCCN3)cccc2c1 [naphazoline] (10 µM)	0.146
Cc1ccc(S(=O)(=O)OCC(=O)Nc2ccc(C(=O)O)c(O)c2)cc1 [STAT3-inhibitor-VI] (10 µM)	0.0369
O=C1c2ccccc2C(Cc2ccnc(F)c2)(Cc2ccnc(F)c2)c2ccccc21 (10 µM)	-0.17
C[C@]12CCC(=O)C=C1CC[C@@H]1[C@@H]2[C@@H](O)C[C@@]2(C)[C@H]1CC[C@]2(O)C(=O)COC(=O)CCC(=O)O [hydrocortisone-hemisuccinate] (10 µM)	-0.338
CC1=C(CC(=O)O)c2cc(F)ccc2/C1=C\c1ccc(S(C)(=O)=O)cc1 [exisulind] (10 µM)	0.0955
CCc1cc2c(cc1N1CCC(N3CCOCC3)CC1)C(C)(C)c1[nH]c3cc(C#N)ccc3c1C2=O [alectinib] (10 µM)	0.135
Cc1ccccc1C(OCCN(C)C)c1ccccc1 (stereo not given) [orphenadrine] (10 µM)	0.316
Cc1ccccc1-c1cc(N2CCN(C)CC2)ncc1N(C)C(=O)C(C)(C)c1cc(C(F)(F)F)cc(C(F)(F)F)c1 [netupitant] (10 µM)	0.112
CCCCc1cc2ccccc2c(OCCN(C)C)n1 [dimethisoquin] (10 µM)	0.41
CCCCCOc1ccc(-c2cc(-c3ccc(C(=O)N[C@H]4C[C@@H](O)[C@@H](O)NC(=O)[C@@H]5[C@@H](O)[C@@H](C)CN5C(=O)[C@H]([C@H](O)CC(N)=O)NC(=O)[C@H]([C@H](O)[C@@H](O)c5ccc(O)c(OS(=O)(=O)O)c5)NC(=O)[C@@H]5C[C@@H](O)CN5C(=O)[C@H]([C@@H](C)O)NC4=O)cc3)no2)cc1 [micafungin] (10 µM)	0.0545
OB1OCc2cc(F)ccc21 [tavaborole] (10 µM)	0.00492
O=C(O)Cn1c(C(=O)Nc2nc(-c3ccccc3Cl)cs2)cc2ccccc21 (10 µM)	0.162
CC1/C=C/C=C/C=C/C=C/C=C/C=C/C=C/C(OC2O[C@H](C)[C@@H](O)[C@H](N)[C@@H]2O)CC(O)C(C(=O)O)C(O)CC(=O)CC(O)CC(O)CC(O)CC(=O)CCCC(=O)CC(=O)OC1C(C)CC(C)C(O)CC(=O)c1ccc(N)cc1 (stereo not given in full) [candicidin] (0.833333 µM)	0.198
CCCCCCCC/C=C\CCCCCCCC(=O)NCCO [oleoylethanolamide] (10 µM)	0.0636

SMILES	morphology score
O=C(c1cc(S(=O)(=O)Nc2ccccc2F)c(F)cc1Cl)N1CCN2CCC[C@@H]2C1 (10 µM)	0.0625
O=c1ccc2ccc(OCCCCN3CCN(c4cccc5sccc45)CC3)cc2[nH]1 [brexpiprazole] (10 µM)	0.0142
N=C(N)NC(=N)Nc1cccc(Cl)c1 [m-chlorophenylbiguanide] (10 µM)	-0.0474
NC(=O)CN1CC[C@@H](NC(=O)[C@@H]2CCCN2)C1=O (10 µM)	0.096
Cc1ccc(NC(=O)c2cccc(C(C)(C)C#N)c2)cc1Nc1ccc2ncn(C)c(=O)c2c1 (0.833333 µM)	-0.0585
NCC(CC(=O)O)c1ccccc1 (stereo not given) [fenigam] (10 µM)	0.256
COc1ccc(Cc2cnc(N)nc2N)cc1OC [diaveridine] (10 µM)	0.191
Cn1cc(-c2cnn3c(N)c(Br)c([C@@H]4CCCNC4)nc23)cn1 (10 µM)	0.535
Oc1c(Br)cc(Br)c2cccnc12 [broxyquinoline] (10 µM)	0.015
COC(=O)Nc1ccc(-c2nc(N3CCOCC3)c3cnn(C4CCN(Cc5cccnc5)CC4)c3n2)cc1 (10 µM)	-0.198
C[C@H]1COc2c(C3(N)CC3)c(F)cc3c(=O)c(C(=O)O)cn1c23 [pazufloxacin] (10 µM)	0.202
Cc1cc(O)c2c(=O)c3c(O)cc(O)c4c5c(O)cc(O)c6c(=O)c7c(O)cc(C)c8c1c2c(c34)c(c78)c65 [hypericin] (10 µM)	-0.152
Nc1ccn([C@@H]2O[C@H](CO)[C@@H](O)[C@@H]2O)c(=O)n1 [cytarabine] (0.833333 µM)	0.0731
OCc1cc(C(O)CNCCCCCCOCCCCc2ccccc2)ccc1O (stereo not given) [salmeterol] (10 µM)	0.465
C[C@H](c1ccc(F)cc1CCCC(=O)O)N(c1cc(F)ccc1F)S(=O)(=O)c1ccc(Cl)cc1 (10 µM)	0.0279
CN(Cc1cnc2nc(N)nc(N)c2n1)c1ccc(C(=O)N[C@@H](CCC(=O)O)C(=O)O)cc1 [methotrexate] (10 µM)	-0.183
CCC(=O)O[C@H](CC(=O)O)C[N+](C)(C)C [levocarnitine-propionate] (10 µM)	-0.0873
CCOC(=O)Nc1ccc2c(c1)N(C(=O)CN(CC)CC)c1ccccc1CC2 (10 µM)	0.0358
CS(=O)(=O)CCNCc1nc(-c2ccc3ncnc(Nc4ccc(OCc5cccc(F)c5)c(Cl)c4)c3c2)cs1 (10 µM)	-0.294
CN(C)/C=N/c1c(I)cc(I)c(CCC(=O)O)c1I [iopodic-acid] (10 µM)	0.0727
